# Tests used:
# Assay in all cases: DAPPL (digital affinity profiling via proximity ligation, sequencing); 10 mM Tris-HCl pH 7.5, 50 mM NaCl, 1 mM DTT, 4% glycerol, room temperature, 30 min; GST-TFs on glutathione beads, 16-mer random dsDNA library, 0.1% formaldehyde crosslink after washing; high values mean tight binding
# FLI1 = biological target: T1, FLI1 (Homo sapiens, UniProt Q01543 1-452); conditions: protein: recombinant; tags: N-terminal GST; dsDNA, one strand shown
# T1 sequence: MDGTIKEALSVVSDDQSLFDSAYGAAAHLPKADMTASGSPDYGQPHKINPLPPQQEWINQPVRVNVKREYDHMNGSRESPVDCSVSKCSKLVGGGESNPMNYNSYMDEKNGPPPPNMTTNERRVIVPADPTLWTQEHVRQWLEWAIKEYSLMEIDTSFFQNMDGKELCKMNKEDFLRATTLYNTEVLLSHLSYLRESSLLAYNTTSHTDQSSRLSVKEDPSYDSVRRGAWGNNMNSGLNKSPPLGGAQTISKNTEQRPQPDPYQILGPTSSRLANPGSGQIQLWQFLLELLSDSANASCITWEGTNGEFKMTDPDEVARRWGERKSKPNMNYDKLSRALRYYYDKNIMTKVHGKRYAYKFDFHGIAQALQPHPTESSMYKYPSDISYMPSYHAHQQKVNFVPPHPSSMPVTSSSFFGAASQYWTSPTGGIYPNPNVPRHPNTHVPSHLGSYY
# Summary of the method: (§1)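 Binding signal is defined as a hexamer's read frequency for one factor over its frequency for the tag-only sample. To obtain reads, GST-fused human transcription factors were expressed in yeast, captured on glutathione beads, barcoded with DNA and pooled with that sample. Pools met 200 nmole of a 16-mer random double-stranded DNA library in Tris/NaCl/DTT/glycerol buffer for 30 min at room temperature before washing, 0.1% formaldehyde crosslinking, proximity ligation (BsaI/T4 ligase, 1 h, 37 °C), PCR and Illumina NextSeq500 sequencing.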
# ELK1 = biological target: T2, ELK1 (Homo sapiens, UniProt P19419 1-428); conditions: protein: recombinant; tags: N-terminal GST; dsDNA, one strand shown
# T2 sequence: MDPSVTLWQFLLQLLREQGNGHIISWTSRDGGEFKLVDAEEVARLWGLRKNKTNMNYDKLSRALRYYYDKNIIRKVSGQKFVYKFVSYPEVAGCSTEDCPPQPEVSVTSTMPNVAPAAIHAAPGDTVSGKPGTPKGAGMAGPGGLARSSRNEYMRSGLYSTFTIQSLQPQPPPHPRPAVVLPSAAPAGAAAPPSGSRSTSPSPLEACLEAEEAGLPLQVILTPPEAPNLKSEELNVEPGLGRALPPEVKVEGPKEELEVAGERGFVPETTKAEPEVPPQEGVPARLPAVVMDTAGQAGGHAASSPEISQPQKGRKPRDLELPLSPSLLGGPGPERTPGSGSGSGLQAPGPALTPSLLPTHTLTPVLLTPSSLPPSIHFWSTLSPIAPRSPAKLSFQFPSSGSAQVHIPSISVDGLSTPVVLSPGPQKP
# Summary of the method: as §1
# GABPA = biological target: T3, GABPA (Homo sapiens, UniProt Q06546 1-454); conditions: protein: recombinant; tags: N-terminal GST; dsDNA, one strand shown
# T3 sequence: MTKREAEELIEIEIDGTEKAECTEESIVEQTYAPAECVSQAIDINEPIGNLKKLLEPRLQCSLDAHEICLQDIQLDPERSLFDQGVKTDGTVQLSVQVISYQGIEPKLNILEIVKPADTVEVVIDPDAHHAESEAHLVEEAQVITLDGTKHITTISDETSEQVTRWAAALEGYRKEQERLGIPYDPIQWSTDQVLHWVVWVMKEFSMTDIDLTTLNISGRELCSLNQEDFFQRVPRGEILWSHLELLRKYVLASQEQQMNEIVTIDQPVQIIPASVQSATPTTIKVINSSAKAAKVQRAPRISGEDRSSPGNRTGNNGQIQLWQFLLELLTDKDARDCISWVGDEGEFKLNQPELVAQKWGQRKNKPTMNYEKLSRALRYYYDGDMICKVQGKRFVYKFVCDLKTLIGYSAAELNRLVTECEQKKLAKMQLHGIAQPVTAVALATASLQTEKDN
# Summary of the method: as §1
# ERG = biological target: T4, ERG (Homo sapiens, UniProt P11308 1-479); conditions: protein: recombinant; tags: N-terminal GST; dsDNA, one strand shown
# T4 sequence: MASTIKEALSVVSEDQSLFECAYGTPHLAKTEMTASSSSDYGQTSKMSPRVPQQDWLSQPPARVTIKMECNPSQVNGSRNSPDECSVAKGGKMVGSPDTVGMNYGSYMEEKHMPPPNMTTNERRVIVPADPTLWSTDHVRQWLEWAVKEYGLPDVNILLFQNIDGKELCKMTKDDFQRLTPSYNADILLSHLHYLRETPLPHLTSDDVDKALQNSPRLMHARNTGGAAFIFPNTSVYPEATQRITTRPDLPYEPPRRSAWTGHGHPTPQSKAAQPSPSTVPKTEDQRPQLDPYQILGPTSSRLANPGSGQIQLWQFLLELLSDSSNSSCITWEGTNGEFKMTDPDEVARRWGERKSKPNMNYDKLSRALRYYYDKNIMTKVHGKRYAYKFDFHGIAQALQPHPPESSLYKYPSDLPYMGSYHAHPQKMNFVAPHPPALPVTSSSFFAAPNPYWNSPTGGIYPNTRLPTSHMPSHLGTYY
# Summary of the method: as §1
# ELF1 = ELF1 (Homo sapiens, UniProt P32519 1-619); conditions: protein: recombinant; tags: N-terminal GST; dsDNA, one strand shown
# Summary of the method: as §1
# EHF = biological target: T5, EHF (Homo sapiens, UniProt Q9NZC4 1-300); conditions: protein: recombinant; tags: N-terminal GST; dsDNA, one strand shown
# T5 sequence: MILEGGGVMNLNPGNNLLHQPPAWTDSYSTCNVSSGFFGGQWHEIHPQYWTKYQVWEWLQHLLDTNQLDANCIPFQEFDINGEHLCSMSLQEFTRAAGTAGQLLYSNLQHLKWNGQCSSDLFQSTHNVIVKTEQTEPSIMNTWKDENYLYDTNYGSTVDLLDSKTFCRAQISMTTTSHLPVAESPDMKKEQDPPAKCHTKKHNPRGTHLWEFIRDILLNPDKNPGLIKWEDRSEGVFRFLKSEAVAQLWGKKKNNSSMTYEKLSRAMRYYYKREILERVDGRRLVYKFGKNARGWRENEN
# Summary of the method: as §1
# SPI1 = SPI1 (Homo sapiens, UniProt P17947 1-270); conditions: protein: recombinant; tags: N-terminal GST; dsDNA, one strand shown
# Summary of the method: as §1
# SPIB = SPIB (Homo sapiens, UniProt Q01892 1-262); conditions: protein: recombinant; tags: N-terminal GST; dsDNA, one strand shown
# Summary of the method: as §1
# ELK3 = biological target: T6, ELK3 (Homo sapiens, UniProt P41970 1-407); conditions: protein: recombinant; tags: N-terminal GST; dsDNA, one strand shown
# T6 sequence: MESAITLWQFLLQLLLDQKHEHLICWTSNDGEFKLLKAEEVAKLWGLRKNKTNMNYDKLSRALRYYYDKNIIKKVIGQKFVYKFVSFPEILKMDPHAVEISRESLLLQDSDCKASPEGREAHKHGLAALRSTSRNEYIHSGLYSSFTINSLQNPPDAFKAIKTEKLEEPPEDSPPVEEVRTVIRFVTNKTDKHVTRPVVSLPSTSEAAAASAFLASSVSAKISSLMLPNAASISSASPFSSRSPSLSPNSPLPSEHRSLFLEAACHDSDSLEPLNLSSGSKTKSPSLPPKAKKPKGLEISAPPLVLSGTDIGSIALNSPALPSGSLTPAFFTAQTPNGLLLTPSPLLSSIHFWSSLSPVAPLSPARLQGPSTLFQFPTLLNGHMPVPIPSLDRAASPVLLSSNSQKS
# Summary of the method: as §1
# FEV = biological target: T7, FEV (Homo sapiens, UniProt Q99581 1-238); conditions: protein: recombinant; tags: N-terminal GST; dsDNA, one strand shown
# T7 sequence: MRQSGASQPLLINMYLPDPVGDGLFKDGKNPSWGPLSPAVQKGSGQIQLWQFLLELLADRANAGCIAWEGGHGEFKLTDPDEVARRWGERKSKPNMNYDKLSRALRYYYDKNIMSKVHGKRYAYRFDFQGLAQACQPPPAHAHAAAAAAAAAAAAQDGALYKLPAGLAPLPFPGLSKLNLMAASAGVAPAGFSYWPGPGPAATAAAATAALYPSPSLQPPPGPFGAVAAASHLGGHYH
# Summary of the method: as §1
# ETV5 = ETV5 (Homo sapiens, UniProt P41161 1-510); conditions: protein: recombinant; tags: N-terminal GST; dsDNA, one strand shown
# Summary of the method: as §1
# HSF1 = HSF1 (Homo sapiens, UniProt Q00613 1-529); conditions: protein: recombinant; tags: N-terminal GST; chain copies: 3; dsDNA, one strand shown
# Summary of the method: as §1
# SPIC = biological target: T8, SPIC (Homo sapiens, UniProt Q8N5J4 1-248); conditions: protein: recombinant; tags: N-terminal GST; dsDNA, one strand shown
# T8 sequence: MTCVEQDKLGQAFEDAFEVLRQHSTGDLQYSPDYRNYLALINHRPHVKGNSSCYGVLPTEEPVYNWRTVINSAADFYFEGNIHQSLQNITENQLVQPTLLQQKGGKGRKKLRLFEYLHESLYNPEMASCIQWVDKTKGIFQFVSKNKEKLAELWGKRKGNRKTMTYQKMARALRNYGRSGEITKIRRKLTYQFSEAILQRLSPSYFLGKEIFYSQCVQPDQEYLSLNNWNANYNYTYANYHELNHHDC
# Summary of the method: as §1
# ELF4 = ELF4 (Homo sapiens, UniProt Q99607 1-663); conditions: protein: recombinant; tags: N-terminal GST; dsDNA, one strand shown
# Summary of the method: as §1
# ELK4 = biological target: T9, ELK4 (Homo sapiens, UniProt P28324-2 1-405); conditions: protein: recombinant; tags: N-terminal GST; dsDNA, one strand shown
# T9 sequence: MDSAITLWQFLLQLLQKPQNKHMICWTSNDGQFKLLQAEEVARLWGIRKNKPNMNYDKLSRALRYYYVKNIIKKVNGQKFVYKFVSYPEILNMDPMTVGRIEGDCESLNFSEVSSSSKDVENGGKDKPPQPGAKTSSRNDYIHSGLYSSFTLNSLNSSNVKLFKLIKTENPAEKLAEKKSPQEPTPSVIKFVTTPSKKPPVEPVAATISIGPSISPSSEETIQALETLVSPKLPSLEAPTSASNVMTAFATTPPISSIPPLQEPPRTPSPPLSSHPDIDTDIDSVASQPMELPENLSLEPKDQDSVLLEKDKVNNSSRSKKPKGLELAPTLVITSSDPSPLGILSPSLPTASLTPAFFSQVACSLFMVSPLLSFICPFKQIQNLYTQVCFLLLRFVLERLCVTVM
# Summary of the method: as §1
# ETV2 = biological target: T10, ETV2 (Homo sapiens, UniProt O00321 1-342); conditions: protein: recombinant; tags: N-terminal GST; dsDNA, one strand shown
# T10 sequence: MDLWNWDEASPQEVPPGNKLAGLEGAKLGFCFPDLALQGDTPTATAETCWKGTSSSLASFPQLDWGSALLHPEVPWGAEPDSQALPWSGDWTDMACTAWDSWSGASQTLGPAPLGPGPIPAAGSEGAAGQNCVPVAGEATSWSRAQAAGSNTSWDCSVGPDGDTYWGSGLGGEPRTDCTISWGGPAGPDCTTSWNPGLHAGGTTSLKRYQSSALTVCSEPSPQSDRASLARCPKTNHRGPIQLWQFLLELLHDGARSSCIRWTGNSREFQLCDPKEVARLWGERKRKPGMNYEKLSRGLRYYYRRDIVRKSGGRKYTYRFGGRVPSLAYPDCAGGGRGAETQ
# Summary of the method: as §1
# ELF3 = biological target: T11, ELF3 (Homo sapiens, UniProt P78545 1-371); conditions: protein: recombinant; tags: N-terminal GST; dsDNA, one strand shown
# T11 sequence: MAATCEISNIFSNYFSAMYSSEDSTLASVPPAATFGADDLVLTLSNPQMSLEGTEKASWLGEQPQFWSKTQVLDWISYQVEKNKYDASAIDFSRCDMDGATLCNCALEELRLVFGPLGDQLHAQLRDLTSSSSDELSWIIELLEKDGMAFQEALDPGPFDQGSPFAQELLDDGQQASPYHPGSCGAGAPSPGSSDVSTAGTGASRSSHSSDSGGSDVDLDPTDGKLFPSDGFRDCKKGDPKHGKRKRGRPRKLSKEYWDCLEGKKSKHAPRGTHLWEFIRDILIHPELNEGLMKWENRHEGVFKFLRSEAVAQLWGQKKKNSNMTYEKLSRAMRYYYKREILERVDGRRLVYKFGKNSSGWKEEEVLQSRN
# Summary of the method: as §1
# CRX = CRX (Homo sapiens, UniProt O43186 1-299); conditions: protein: recombinant; tags: N-terminal GST; dsDNA, one strand shown
# Summary of the method: as §1
# ETV1 = ETV1 (Homo sapiens, UniProt P50549 1-477); conditions: protein: recombinant; tags: N-terminal GST; dsDNA, one strand shown
# Summary of the method: as §1
# Chain of ELF4 (Q99607 whole entry): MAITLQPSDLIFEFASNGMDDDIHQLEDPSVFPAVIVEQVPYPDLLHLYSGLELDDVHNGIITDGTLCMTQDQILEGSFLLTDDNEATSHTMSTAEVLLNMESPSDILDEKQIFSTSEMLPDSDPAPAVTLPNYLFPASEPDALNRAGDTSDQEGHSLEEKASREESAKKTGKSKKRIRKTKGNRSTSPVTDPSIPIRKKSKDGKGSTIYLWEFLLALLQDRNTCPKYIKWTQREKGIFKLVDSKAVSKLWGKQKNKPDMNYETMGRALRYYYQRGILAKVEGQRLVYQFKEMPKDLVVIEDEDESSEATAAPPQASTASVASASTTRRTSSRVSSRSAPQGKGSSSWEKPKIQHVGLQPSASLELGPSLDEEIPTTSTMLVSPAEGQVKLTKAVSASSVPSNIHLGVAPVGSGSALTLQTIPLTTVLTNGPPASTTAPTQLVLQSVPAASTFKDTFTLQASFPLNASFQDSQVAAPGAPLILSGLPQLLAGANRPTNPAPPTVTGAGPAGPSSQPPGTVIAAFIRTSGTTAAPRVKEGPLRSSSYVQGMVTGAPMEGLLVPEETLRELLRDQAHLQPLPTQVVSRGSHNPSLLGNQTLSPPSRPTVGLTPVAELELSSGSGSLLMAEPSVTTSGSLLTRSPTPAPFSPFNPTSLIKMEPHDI
# Chain of ETV5 (P41161 whole entry): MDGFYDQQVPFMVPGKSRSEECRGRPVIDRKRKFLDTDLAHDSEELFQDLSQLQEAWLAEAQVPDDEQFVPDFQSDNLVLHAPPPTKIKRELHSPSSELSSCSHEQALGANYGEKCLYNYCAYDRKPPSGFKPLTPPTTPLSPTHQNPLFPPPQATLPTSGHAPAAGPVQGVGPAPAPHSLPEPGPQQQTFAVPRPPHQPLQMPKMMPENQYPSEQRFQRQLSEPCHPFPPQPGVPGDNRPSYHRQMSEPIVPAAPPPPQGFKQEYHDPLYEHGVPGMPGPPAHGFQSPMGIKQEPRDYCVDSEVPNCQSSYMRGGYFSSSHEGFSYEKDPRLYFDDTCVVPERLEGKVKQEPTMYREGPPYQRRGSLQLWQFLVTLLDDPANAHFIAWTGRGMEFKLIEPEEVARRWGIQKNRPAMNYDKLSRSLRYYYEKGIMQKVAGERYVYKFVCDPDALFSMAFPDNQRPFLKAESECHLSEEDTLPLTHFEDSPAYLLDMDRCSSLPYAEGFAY
# Chain of HSF1 (Q00613 whole entry): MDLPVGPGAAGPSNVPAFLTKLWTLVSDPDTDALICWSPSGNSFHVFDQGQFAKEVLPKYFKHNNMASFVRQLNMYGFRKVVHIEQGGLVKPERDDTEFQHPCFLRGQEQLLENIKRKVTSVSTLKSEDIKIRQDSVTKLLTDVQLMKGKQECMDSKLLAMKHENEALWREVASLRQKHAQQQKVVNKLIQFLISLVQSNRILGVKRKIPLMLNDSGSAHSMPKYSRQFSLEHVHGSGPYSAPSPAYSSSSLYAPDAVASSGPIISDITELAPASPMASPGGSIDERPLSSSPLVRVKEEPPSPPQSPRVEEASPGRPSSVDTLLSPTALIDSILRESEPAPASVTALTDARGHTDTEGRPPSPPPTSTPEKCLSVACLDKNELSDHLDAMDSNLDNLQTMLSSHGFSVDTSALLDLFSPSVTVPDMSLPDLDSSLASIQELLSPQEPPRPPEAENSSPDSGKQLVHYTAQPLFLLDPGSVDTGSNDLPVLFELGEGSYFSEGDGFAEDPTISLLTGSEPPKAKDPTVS
# Chain of ETV1 (P50549 whole entry): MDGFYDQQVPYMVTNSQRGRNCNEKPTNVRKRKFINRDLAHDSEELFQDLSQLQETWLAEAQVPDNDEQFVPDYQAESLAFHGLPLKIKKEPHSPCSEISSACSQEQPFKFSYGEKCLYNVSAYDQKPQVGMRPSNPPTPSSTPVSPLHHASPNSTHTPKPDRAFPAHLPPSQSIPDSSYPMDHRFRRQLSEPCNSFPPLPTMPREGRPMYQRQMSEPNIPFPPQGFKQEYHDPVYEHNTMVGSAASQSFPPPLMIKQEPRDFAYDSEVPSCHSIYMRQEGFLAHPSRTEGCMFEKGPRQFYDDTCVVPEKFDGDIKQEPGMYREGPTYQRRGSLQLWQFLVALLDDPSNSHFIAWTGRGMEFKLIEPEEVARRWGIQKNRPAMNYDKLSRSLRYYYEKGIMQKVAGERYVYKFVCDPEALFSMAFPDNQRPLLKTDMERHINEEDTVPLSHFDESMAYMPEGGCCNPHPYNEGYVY
# Chain of ELF1 (P32519 whole entry): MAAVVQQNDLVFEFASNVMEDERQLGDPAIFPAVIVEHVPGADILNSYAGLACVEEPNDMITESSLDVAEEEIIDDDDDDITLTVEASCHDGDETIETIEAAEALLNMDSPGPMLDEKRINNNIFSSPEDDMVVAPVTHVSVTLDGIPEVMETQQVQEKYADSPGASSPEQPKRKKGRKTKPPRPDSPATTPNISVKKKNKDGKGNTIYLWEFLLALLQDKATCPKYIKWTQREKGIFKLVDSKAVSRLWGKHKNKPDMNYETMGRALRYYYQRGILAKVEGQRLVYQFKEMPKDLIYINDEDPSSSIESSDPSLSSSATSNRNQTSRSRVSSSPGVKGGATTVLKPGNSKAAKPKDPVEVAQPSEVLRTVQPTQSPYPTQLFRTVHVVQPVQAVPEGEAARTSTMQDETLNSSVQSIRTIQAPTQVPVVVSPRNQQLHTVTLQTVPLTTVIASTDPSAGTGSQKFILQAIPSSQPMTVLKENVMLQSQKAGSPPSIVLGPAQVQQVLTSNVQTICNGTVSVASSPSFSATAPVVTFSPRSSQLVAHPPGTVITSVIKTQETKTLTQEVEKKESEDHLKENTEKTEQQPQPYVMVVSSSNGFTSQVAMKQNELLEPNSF
# Chain of SPIB (Q01892 whole entry): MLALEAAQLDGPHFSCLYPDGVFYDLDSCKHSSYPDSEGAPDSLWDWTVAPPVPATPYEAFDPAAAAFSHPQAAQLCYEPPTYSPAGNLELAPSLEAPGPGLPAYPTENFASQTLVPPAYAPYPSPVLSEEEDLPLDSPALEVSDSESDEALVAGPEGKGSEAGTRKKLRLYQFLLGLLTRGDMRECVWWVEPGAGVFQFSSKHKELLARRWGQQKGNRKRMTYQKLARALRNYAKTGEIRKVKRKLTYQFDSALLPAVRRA
# Chain of CRX (O43186 whole entry): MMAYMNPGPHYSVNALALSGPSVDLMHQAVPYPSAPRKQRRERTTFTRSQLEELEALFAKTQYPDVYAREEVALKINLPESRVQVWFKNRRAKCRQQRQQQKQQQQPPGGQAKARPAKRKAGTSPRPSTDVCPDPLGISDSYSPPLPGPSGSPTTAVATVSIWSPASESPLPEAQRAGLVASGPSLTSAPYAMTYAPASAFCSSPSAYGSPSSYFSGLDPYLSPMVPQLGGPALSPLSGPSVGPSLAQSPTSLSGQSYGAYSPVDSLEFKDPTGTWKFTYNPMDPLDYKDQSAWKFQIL
sequence,measurement,setting,value
GCTATT,binding signal,FLI1,"1.33 fold enrichment (6-mer frequency, TF over GST control)"
same,binding signal,ELK1,"1.34 fold enrichment (6-mer frequency, TF over GST control)"
same,binding signal,GABPA,"1.36 fold enrichment (6-mer frequency, TF over GST control)"
same,binding signal,ERG,"1.3 fold enrichment (6-mer frequency, TF over GST control)"
same,binding signal,ELF1,"1.26 fold enrichment (6-mer frequency, TF over GST control)"
same,binding signal,EHF,"1.39 fold enrichment (6-mer frequency, TF over GST control)"
same,binding signal,SPI1,"1.3 fold enrichment (6-mer frequency, TF over GST control)"
same,binding signal,SPIB,"1.28 fold enrichment (6-mer frequency, TF over GST control)"
same,binding signal,ELK3,"1.39 fold enrichment (6-mer frequency, TF over GST control)"
same,binding signal,FEV,"1.29 fold enrichment (6-mer frequency, TF over GST control)"
same,binding signal,ETV5,"1.3 fold enrichment (6-mer frequency, TF over GST control)"
same,binding signal,HSF1,"1.22 fold enrichment (6-mer frequency, TF over GST control)"
same,binding signal,SPIC,"1.38 fold enrichment (6-mer frequency, TF over GST control)"
same,binding signal,ELF4,"1.38 fold enrichment (6-mer frequency, TF over GST control)"
same,binding signal,ELK4,"1.56 fold enrichment (6-mer frequency, TF over GST control)"
same,binding signal,ETV2,"1.41 fold enrichment (6-mer frequency, TF over GST control)"
same,binding signal,ELF3,"1.45 fold enrichment (6-mer frequency, TF over GST control)"
same,binding signal,CRX,"1.38 fold enrichment (6-mer frequency, TF over GST control)"
same,binding signal,ETV1,"1.3 fold enrichment (6-mer frequency, TF over GST control)"
